FLuc modulator: inhibits or activates purified firefly luciferase, miR-21 counter-screen; P08659; purified FLuc, Km substrates, luminescence inhibition; Potency, µM (titrated, usually from 57.5 µM), without a hit: at the highest dose activity change, negative = inhibition, actives largely listed as inhibitors; actives 6.9% (n = 360,000); AID 588342;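 also: plate controls were vehicle for no effect and reference inhibitor for full effect; nearly all actives have a fitted effect of over 55% in size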
Target sequence (P08659 whole entry, looked up): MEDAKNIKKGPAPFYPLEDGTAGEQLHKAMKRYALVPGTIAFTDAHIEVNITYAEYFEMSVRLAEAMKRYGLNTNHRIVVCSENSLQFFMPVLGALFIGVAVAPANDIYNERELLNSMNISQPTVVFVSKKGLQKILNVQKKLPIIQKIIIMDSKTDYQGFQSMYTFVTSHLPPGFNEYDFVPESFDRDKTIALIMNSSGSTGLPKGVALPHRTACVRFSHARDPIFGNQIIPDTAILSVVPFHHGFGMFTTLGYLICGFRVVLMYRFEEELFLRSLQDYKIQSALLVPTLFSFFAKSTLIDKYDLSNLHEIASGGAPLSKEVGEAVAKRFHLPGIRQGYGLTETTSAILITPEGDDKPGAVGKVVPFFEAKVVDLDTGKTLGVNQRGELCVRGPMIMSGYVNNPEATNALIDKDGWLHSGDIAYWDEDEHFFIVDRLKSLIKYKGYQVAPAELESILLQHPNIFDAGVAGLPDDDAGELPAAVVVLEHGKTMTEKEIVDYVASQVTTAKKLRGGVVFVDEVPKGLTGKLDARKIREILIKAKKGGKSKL
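Purified P. pyralis luciferase (10nM final) with 10uM D-luciferin and 10uM ATP (Km levels) in 50mM Tris acetate pH 7.5, 10mM Mg acetate, 0.01% Tween-20, 0.05% BSA; qHTS 6-point titration, ~60 µM downward; luminescence read.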
ELG1 genotox: genotoxicity induction in ELG1-luciferase HEK293T cells; HEK293T ELG1-luciferase reporter, luminescence, 16 h; Potency, µM (series often up to 46 µM), for the others: top-dose activity change, positive = activation, usual class: activators; actives 1.3% (n = 330,000); AID 504466; also: % of control where 0% means no effect; nearly all actives have a fitted effect of over 60% in size
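HEK293T cells expressing luciferase-tagged ELG1 were treated with compound or DMSO for 16 hr at 37°C. Luciferase activity was then read after 30 min with ONE-Glo at room temperature; rising signal flags genetic stress.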
Luc counter: counter-screen: inhibitors of Kinase-Glo firefly luciferase; Q27757; Kinase-Glo luciferase, ATP luminescence, 8 min; Potency, µM (doses to about 38.3 µM), for the others: at the top dose activity change, negative = inhibition, hits mostly inhibitors; actives 0.28% (n = 200,000); also: % is scaled to controls: 0 for no effect and ±100 for the full control effect; nearly all actives have a fitted effect of over 60% in size
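Light output from Kinase-Glo luciferase with luciferin and 10 uM ATP in 50 mM imidazole pH 7.2, KCl, MgCl2, Tween 20, BSA; compound pin-delivered, 8-min ambient incubation, then luminescence read.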
NPC1 prom act: NPC1 promoter activation | Huh7 NPC1 promoter luciferase reporter, 24 h | Potency, µM (highest dose often 9.22 µM), inactives show top-dose activation, usual class: activators | actives 2.4% (n = 320,000) | AID 485313; also: % of control where 0% means no effect; nearly all actives have a fitted effect of over 60% in size
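Luminescence from an NPC1 promoter-driven luciferase reporter in stably transfected Huh7 cells was measured after 24 h compound treatment at 37 °C, followed by 10 min ambient incubation with luciferase detection reagent.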
SMN2 splice enh: SMN2 splice variant enhancement. Potency, µM (top dose mostly 46.1 µM), inactives show at the highest dose activity change, positive = activation, hits mostly activators. AID 1458. actives 2.8% (n = 210,000). HEK293 SMN2-luciferase splicing reporter, luminescence, 30-36 h; also: % of control where 0% means no effect; nearly all actives have a fitted effect of over 55% in size
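HEK293 cells carry an SMN2 minigene-luciferase reporter in which exon 7 inclusion puts luciferase in frame. Cells were seeded at 2000 cells/well, attached for 10-12 hours, then exposed to compounds for 30-36 hours at 37C before ONE-Glo luminescence.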
Rab9 promoter act: activates the Rab9 promoter; Huh7 Rab9 promoter-luciferase reporter, luminescence, 24 h; Potency, µM (highest dose often 9.22 µM), for the others: top-dose activation, negative = inhibition, hits mostly activators; actives 2.8% (n = 320,000); also: % of control where 0% means no effect; nearly all actives have a fitted effect of over 60% in size
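Cells were plated at 1500 per well in reduced-serum medium with 10% FBS and left 2 h. Compound in DMSO was then added for 24 h at 37 °C. Reporter signal was read by luminescence after 10 min with luciferase detection reagent.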
An asterisk follows results filed as active; ? = inconclusive; / = no result shown; [ ] = another dose, or the depositor's remark. The list is not random: actives were taken first. Their share in the collection is about 7.5%. Calls follow the shape of the dose curve; as a rule, active = well fitted curve in the direction sought with a large enough effect; inconclusive = small, poorly fitted or top-dose-only effect, or another doubt; inactive = no such curve, though single readings can be large; an effect the other way counts as inactive or inconclusive. Potency is read from the fitted curve at half-maximal effect.

SMILES	FLuc modulator	ELG1 genotox	Luc counter	NPC1 prom act	SMN2 splice enh	Rab9 promoter act
COc1ccc(C2NC(=O)C(C#N)=C(S)N2c2ccc(C)cc2)cc1OC (centres undefined)	19µM*	2%	0%	-1%	17%	-2%
Cc1nn(Cc2c(Cl)cccc2Cl)c(Cl)c1/C=N/NC(=O)c1cccnc1	9.5µM*	10%	1%	13%	14%	?
COc1ccc(OCCc2nnc(N)s2)cc1	2%	1%	0%	4%	2%	-1%
CCCN1C(=O)C(=O)N(CC(=O)c2cc(C)n(C3CC3)c2C)C1=O	?	?	/	2.8µM*	/	1.4µM*
O=C(NCc1ccco1)c1cccn2c(=O)c3cc4ccccc4cc3nc12	-6%	?	0%	1%	?	23%
FC(F)Oc1ccc(NC(=S)NC23CC4CC(CC(C4)C2)C3)cc1	19µM*	-14%	/	3%	/	22%
COc1cc(/C=N/Nc2nn3cnnc3c3ccccc23)ccc1O	2.7µM*	1%	13µM*	14%	10%	8%
Cc1cc(C)cc(NC(=O)C2CCC(CNS(=O)(=O)c3ccc4c(c3)C(C)(C)C(=O)N4C)CC2)c1 (centres undefined)	-19%	/	/	/	/	/
CC(=O)c1cccc(NC(=O)CCCN2C(=O)COc3ccc(C)cc32)c1	2%	/	/	/	-3%	/
CCN1CCN(c2nc(C)nc3c2sc(=S)n3C)CC1	-17%	3%	3%	-2%	-1%	-6%
O=C(NCC1COc2ccccc2O1)c1ccccc1 (centres undefined)	12µM*	?	-2%	4µM*	13µM*	4.5µM*
Fc1ccc(-c2cn3ccccc3n2)cc1	2.7µM*	?	/	0.71µM*	/	0.56µM*
Cc1csc(NC(=O)CCc2c(C)nc3cc(-c4ccc(Cl)cc4)nn3c2C)n1	11µM*	-15%	11%	1%	-83%	-2%
Cc1nnc(SCC(=O)Nc2cccc(S(=O)(=O)NC3=NCCCCC3)c2)n1Cc1ccccc1	-3%	0%	1%	-2%	-1%	-1%
COc1ccc(-n2nc3c(N4CCCC(C(=O)NCCc5ccc(C)cc5)C4)nnc(C)c3c2C)cc1 (centres undefined)	-12%	/	/	/	/	/
COc1ccc(OC)c(/C=N/NC(=O)c2c(C)nc3ccc(C)cn23)c1	-5%	0%	/	-4%	/	2%
C/C=C\C=C/C(=O)Nc1cccc(C2=NOC3(C2)C[C@@H](C(N)=O)N(C(=O)/C=C/C=C\C)C3)c1 (some centres undefined)	19µM*	6%	/	8%	/	5%
COc1cccc(-c2ccc3c(N)c(C(=O)c4ccc(F)cc4)sc3n2)c1	-4%	/	/	/	-25%	/
COc1ccc2oc(C(=O)NN3C(C)CCCC3C)c(C)c2c1 (centres undefined)	-2%	1%	2%	-7%	13%	-4%
Cc1nn2c(=O)cc(COC(=O)c3c(F)cccc3Cl)nc2s1	?	?	/	4µM*	/	4µM*
Cc1ccc(C(=O)Nc2cccc(C(=O)N3CCN(C)CC3)c2)cc1	9.5µM*	?	-15%	3.2µM*	11µM*	4.5µM*
COc1cc(OC)c(NC(=O)c2ccccc2F)cc1Cl	?	3%	-1%	6%	13%	14%
COC(=O)Cc1nnc(SCC(=O)Nc2ccccc2)c2ccccc12	-3%	-2%	/	1%	/	-6%
Nc1nc2c(nc(Br)n2C2CC(O)C(CO)O2)c(=O)[nH]1 (centres undefined)	/	/	-1%	/	-2%	/
O=C(Nc1nc2ccccc2s1)c1c(F)cccc1Cl	24µM*	?	/	?	/	?
SMILES	FLuc modulator	ELG1 genotox	Luc counter	NPC1 prom act	SMN2 splice enh	Rab9 promoter act
CCCCCC(=O)Nc1ccc(C2C(=O)c3ccccc3C2=O)cc1	2.7µM*	?	/	2.8µM*	/	2.2µM*
COc1ccccc1CNC(=O)CS(=O)(=O)Cc1nc(-c2ccccc2C)oc1C	?	/	/	/	-2%	/
CCNC(=O)CN(c1ccc(Oc2ccccc2)cc1)S(=O)(=O)c1ccccc1	6%	-15%	/	-2%	/	-8%
O=C(NC1CCCCC1)NC1CCCCC1	/	/	-7%	/	10%	/
O=C(NCCc1csc(-c2cccnc2)n1)c1ccccc1Br	17µM*	-5%	/	1%	/	-2%
COc1ccc(NC(=O)Cc2coc3cc(C)c(C(C)C)cc23)cc1S(=O)(=O)N1CCOCC1	?	1%	2%	-1%	-70%	-14%
O=C1/C(=C/c2ccccc2)Nc2ccccc21	4.3µM*	-1%	-8%	-3%	-24%	2%
O=C(O)c1ccc(N/N=C/c2ccc(-c3ccccc3)cc2)cc1	0.48µM*	?	-2%	?	4µM*	0.32µM*
Cc1noc(C)c1NC(=O)N(C)C[C@H]1Oc2c(NC(=O)Nc3ccc4c(c3)OCO4)cccc2C(=O)N([C@H](C)CO)C[C@@H]1C	/	0%	/	/	/	/
CCOc1ccc(N/C(C)=C/C(=O)c2ccc3c(c2)OCCO3)cc1	5.4µM*	?	/	3.2µM*	/	2.2µM*
Cc1oc(-c2cccc(Br)c2)nc1CN1CCC(C(=O)NCc2ccccc2)CC1	-17%	/	/	/	/	/
Cc1ccc(NC(=O)COc2ccc3c(c2)OCO3)c(Cl)c1	1.5µM*	?	/	2.8µM*	/	?
Cc1nc(-c2ccccc2)cc(=O)[nH]1	2%	3%	-1%	3%	2%	-2%
Cc1nn(-c2ccc(N3CCCCC3)nn2)c(C)c1CCC(=O)Nc1cccc(F)c1	4.8µM*	?	/	2.8µM*	/	4µM*
CC(C)Oc1ccc(Nc2ncnc3ccccc23)cc1	17µM*	?	-4%	3.5µM*	13µM*	3.2µM*
